Laboratory results as given in ChEMBL document CHEMBL3988442, “University of Dundee, Small-Polar-MMV Screening Library” (2021).
Out of some 48,000 compounds screened, about 13,000 (27%) showed an effect of 50% or more. Some of the results follow.

test system: Wolbachia pipientis; experiment: Anti-Wolbachia Cell-Based Screen; type: functional; set-up: scale not given: in the data most compounds retested in dose-response had high values; details: 5 µM

SMILES	Percent Effect
COc1ncc(NC(=O)c2ccco2)c(OC)n1	4.719%
COc1nc(C)c(C(=O)N2CCc3[nH]nc(C4CCCC4)c3C2)s1	-0.6209%
Cn1cccc1C(=O)N1C[C@@H]2C[C@@H](c3nc(C4CC4)cs3)O[C@@H]2C1.O=C(O)C(F)(F)F	215.5%
CS(=O)(=O)NC[C@H]1Cn2c(-c3ccc4c(c3)OCCO4)cnc2CO1	-15.67%
O=C(c1ccncc1)N1CCC2(CC1)CC(Oc1cccnc1)CO2 (stereo not given)	-1.534%
Clc1cc(N2CCN(C3CCOCC3)CC2)nc2[nH]ccc12	109.8%
COCCNC(=O)c1cc(C2CC2)nc2onc(C3CCNC3)c12 (stereo not given)	98.56%
COc1ncccc1CNC(=O)NCCNC(=O)c1ccco1	0.6647%
Cc1nnc(CN(Cc2ccc3c(c2)OCO3)C2CCC(C)CC2)o1 (stereo not given)	119.4%
CC(C)C1CN(c2cnccn2)CCC(=O)N1Cc1ccc(F)cc1 (stereo not given)	-0.3567%
O=C(O)c1cc(-c2ccn(CC3CC3)n2)n2ccccc12	0.5352%
O=C1CO[C@H]2CN(Cc3ccc4c(c3)OCO4)C[C@H]2N1	-13.01%
O=C(NC[C@H]1OC[C@@H](NCc2ccccn2)[C@@H]1O)N1CCOCC1	-13.39%
COc1nn(C)cc1C(=O)NCC(=O)NCc1cccnc1	-2.836%
CC(C)OCc1ccc(CNC(=O)NC2(CO)CCCC2)cc1	4.047%
CC(=O)N(Cc1noc(C2CC2)n1)C1CCN(Cc2ccncc2)C1 (stereo not given)	0.6841%
CC(C)C1CN(C(=O)c2ccncc2)CCS1 (stereo not given)	-8.547%
O=C([C@H]1CCCO1)N1CCc2ncnc(C3CC3)c2CC1	109.2%
Cc1cccc(CN2CC[C@@H]3O[C@@H](C(=O)N4CCN(C)CC4)C[C@@H]32)n1	123%
CCC[C@@H]1CN(S(=O)(=O)c2ccc(C)c(F)c2)C[C@H]1N(C)C	-4.153%
O=C(c1cc2c([nH]c1=O)CCC2)N1CCCC1c1ccccc1 (stereo not given)	-12.47%
CC(C)(C)c1cc(C(=O)NCCn2nc3ccccn3c2=O)[nH]n1	15.5%
Cc1ccc(CNC(c2ccc(F)cc2)c2nccn2C)o1 (stereo not given)	6.945%
CCC(NC1Cc2ccccc2C1)c1ccc(S(C)(=O)=O)cc1 (stereo not given)	106.7%
Cc1noc(C)c1CCC(=O)N1CCN(CCn2cncn2)CC1	-13.84%

SMILES	Percent Effect
O=C(c1cccnc1-n1cncn1)N1CCN(C2CCCC2)CC1	9.271%
CN1CCN(C(=O)c2cn(-c3ccc(C(F)(F)F)cn3)nn2)CC1	-7.593%
CC(C)(NCc1ccc(C#N)cc1)c1ccc2c(c1)OCO2	0.339%
CC(C)N1Cc2cccc(NCC(=O)N(C)C3CCCCC3)c2C1	-12.78%
Cc1[nH]ncc1CCCNC(=O)N1CCC(CC(N)=O)CC1	-1.64%
CCc1n[nH]c(C2CN(C(=O)c3ccc(NC4CC4)nc3)CCO2)n1 (stereo not given)	134.6%
Cn1cc(CN(Cc2ccccc2)CC(O)c2cccs2)cn1 (stereo not given)	-0.3984%
CC(CCNC(=O)NCCc1ccc(S(N)(=O)=O)cc1)c1ccccc1 (stereo not given)	2.961%
COCCOc1ncccc1C(=O)N1CCCC(n2ccnc2C)C1 (stereo not given)	113.9%
COc1ccc(CN(C)C2CSCCSC2)c2cccnc12	-27.46%
C[C@@H]1CN(C(=O)CCc2nncn2C)CC[C@@]1(O)C1CCC1	-5.246%
COc1ncnc(N(C)C)c1NC(=O)Cc1c[nH]c2ccc(F)cc12	-15.56%
CCc1ccc(C(=O)NCc2ccnc(C)n2)cc1	0.2592%
CCCN1CCCn2nc(CNC(=O)CCOC)cc2C1	16.28%
O=C(Cc1cccc(F)c1)NCCNS(=O)(=O)C1CCCC1	103.6%
CC(C)Cc1cc(C(=O)N2CCC(N3CCCC3)CC2)cc(O)n1	3.394%
O=C(NCC1(CO)CC1)c1ccccc1F	-18.48%
CC(C)c1nc(CN2CCOC(Cn3cncn3)C2)cs1 (stereo not given)	78.62%
CC(=O)N[C@H]1CCN(C(=O)c2cc(Cn3cnc4ccccc43)[nH]n2)C1	-30.35%
Cc1ccc2c(c1)N(C(=O)c1nccnc1N)CC(C)O2 (stereo not given)	-0.6709%
Cc1cc(NC(=O)NCc2cccnc2OC(C)C)n(C)n1	8.95%
CN1C[C@@H](n2cnc(-c3ccccc3)c2-c2nccn2C)C[C@H]1C(=O)O	-7.865%
O=C(Cc1cccc(F)c1)N1CCc2ncnc(NC3CC3)c2CC1.O=C(O)C(F)(F)F	106%
O=C(CSc1ccccc1)N1CCC(N2CCCCC2=O)CC1	-3.003%
CCOC(=O)c1coc(N2CCN(Cc3cc(C)cc(C)c3)C(=O)C2)n1	-24.84%
